How the values were obtained:
Assay in all cases: PBM binding z-score (relative to random genomic background probes); higher = stronger binding; sequences stand for … in GC…GCGATTGACAGCGTAGAATGAAGG
[1] = system: PPARg:RXRa DBDmut IVT, anti-RXR (DBD mutation: RXRa K156A/R161A, NR concentration 270 nM, RXRa partner concentration 90 nM)
How it was run: (§1)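 Regression normalization was applied to scanned fluorescence from custom Agilent 4×180K protein-binding microarrays. Before scanning, arrays were incubated 1 h with ligand-free nuclear receptor dimers, and binding was detected with antibodies against each partner (one per run). Binding z-scores use the random background probes as reference.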

[2] = system: PPARg:RXRa IVT, anti-PPARg (NR concentration 270 nM, RXRa partner concentration 90 nM)
How it was run: as §1

[3] = system: PPARg DBDmut:RXRa IVT, anti-PPARg (DBD mutation: PPARg1 K132A/R137A, NR concentration 270 nM, RXRa partner concentration 90 nM)
How it was run: as §1

[4] = system: PPARg DBDmut IVT, anti-PPARg (DBD mutation: PPARg1 K132A/R137A, NR concentration 270 nM)
How it was run: as §1

[5] = system: PPARg homodimer (NR concentration 180 nM)
How it was run: as §1

[6] = system: PXR:RXRa (NR concentration 270 nM, RXRa partner concentration 90 nM)
How it was run: as §1

[7] = system: PXR homodimer (NR concentration 270 nM)
How it was run: as §1

[8] = system: RARa:RXR (NR concentration 270 nM, RXRa partner concentration 90 nM)
How it was run: as §1

[9] = system: RARa homodimer (NR concentration 270 nM)
How it was run: as §1

[10] = system: RARb:RXRa (NR concentration 270 nM, RXRa partner concentration 90 nM)
How it was run: as §1

Row | Sequence | PBM binding z-score [1] | PBM binding z-score [2] | PBM binding z-score [3] | PBM binding z-score [4] | PBM binding z-score [5] | PBM binding z-score [6] | PBM binding z-score [7] | PBM binding z-score [8] | PBM binding z-score [9] | PBM binding z-score [10]
1 | CGGACGAGGGCATGAGTTGATAGCAAATGCCGAT | 1.74 | 0.979 | -0.792 | -1.58 | -0.164 | 0.528 | 0.00329 | 0.284 | 0.0592 | 2.03
2 | TAGCCTAGGTCATGCGGGCCAGTATGGTGTCGGC | 1.73 | 2.9 | -0.0668 | -0.181 | 0.816 | 1.42 | -0.582 | 2.52 | -0.311 | 3.65
3 | CCTATTAGTTGACCATAAGGGCAACCGTAGCTCG | 0.583 | 0.704 | 0.408 | 0.82 | 1.76 | 0.746 | 0.617 | 0.869 | 1.7 | 1.66
4 | TCTATTTGTTGAAGGGCAACCGACGAGTCCGTTT | 2.54 | 1.08 | 1.34 | 1.56 | 1.38 | 1 | 1.16 | 0.596 | 2.02 | 1.68
5 | ATCTCTAGTTAAAAGTTCAGTGAATCCCGAGGAT | 0.0721 | 0.398 | 0.853 | 1.16 | 1.56 | 1.9 | 2 | 1.03 | 1.8 | 2.2
6 | ATATGTAGGTTAGCTGGGGTCATTCAAACTAGGC | 7 | 6.34 | 2.93 | 1.75 | 3.19 | 6.37 | 4.83 | 5.84 | 1.69 | 3.18
7 | CCTTACGGGTCACGAGGATATAGCACGACGAGCG | 3.74 | 4.93 | 1.1 | 0.884 | 2.13 | 3.42 | -0.093 | 4.41 | 1.37 | 4.59
8 | ATCTCTAGGTAAAGATAATTCAGTGAATGCAAAT | 2.32 | 1.93 | 1.06 | 1.29 | 0.141 | 0.14 | 0.504 | 0.441 | 1.38 | -0.0226
9 | ACTTACGGGTCATCGAGGTTATAGCACGCGTATA | 2.89 | 4.16 | 1.78 | 1.14 | 2.09 | 5.14 | 4.1 | 4.92 | 1.11 | 4.11
10 | TCTAGCAGGCGAGAGGGTCACTCAAGAGGTACGG | 0.656 | -0.139 | -0.781 | -0.425 | 0.125 | 1.47 | -0.472 | 2.24 | -0.11 | 1.81
11 | CCTGCTAGGTCAATGGTAAGCTAAAGCAGCTCGC | 4.33 | 3.43 | -1.49 | -0.489 | 1.05 | 0.564 | -0.596 | 1.5 | -0.463 | 3.79
12 | CCGACTGGGGCAAAGGTTACCAGACTCAGTACGA | 4.51 | 5.88 | -0.692 | -1.09 | 0.726 | 2.48 | -0.264 | 3.64 | -0.558 | 2.66
13 | GGAACGAGGGCAAAGTTGAGAGCATCTGTCGACG | 4.15 | 4.7 | 0.813 | 0.305 | 0.644 | 1.42 | -0.0151 | 2.15 | -0.358 | 2.61
14 | TCTTGTACATCAAAGGTTAAGAAAGCCGAAGCCT | 1.6 | 1.77 | 1.53 | 0.483 | 1.01 | 1.73 | 0.178 | 2.66 | 0.601 | 2.15
15 | TCGAGTAGTTTACCAATGGGGCATTCAGCTTTCT | 0.933 | -0.146 | -0.382 | 0.0492 | -0.418 | -0.0619 | -0.235 | 0.338 | -0.982 | 0.0508
16 | ACTATTAGTAGAGACGAGGGCAACCGATAGGTTG | -0.0666 | 0.751 | 1.1 | 0.293 | 0.251 | 0.541 | 0.137 | 0.421 | 0.262 | 0.97
17 | CAAACTAGGTCAACGGTCAAAGTCGAGCCAACCA | 8.71 | 9.01 | 1.94 | 3.3 | 2.91 | 2.17 | 0.267 | 3.71 | 0.962 | 4.51
18 | CCGACTGGGGCATACGGTTACCATAAGCCAGCCC | 2.5 | 2.15 | -0.604 | -1.2 | 0.276 | -0.401 | -0.646 | -0.126 | -0.0238 | 0.496
19 | AGACTGAGGTTACCAAAGATCAGGGAAACGCTTG | 0.451 | 1.01 | -0.133 | -0.273 | 0.133 | 1.42 | -0.0396 | 1.82 | -0.111 | 2.08

— the supplement of paper PMC6555819
